Common to all, as to experiment: NCI-60 one-dose screen, 48 h (100 = growth as untreated, 0 = no growth, -100 = all killed)
Holding throughout (conditions): 10 µM unless noted

The subject of assay [1] is HCT-15 colon.
The test system of assay [2] is PC-3 prostate.
Assay [3] deals with SK-MEL-5 melanoma.
For assay [4], the system named is LOX IMVI melanoma.
Assay [5] concerns SK-MEL-28 melanoma.
Assay [6] relates to HT29 colon.
Assay [7] concerns SNB-19 CNS.
The test system of assay [8] is U251 CNS.
Assay [9] concerns UACC-62 melanoma.
Assay [10] deals with SNB-75 CNS.

About 83,000 compounds went through this panel and 20% of them were active in at least one assay; those are over-represented in the sample as a whole.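 Assay: single dose, 48 h. Readout: percent growth (0 = no net growth; negative = cell death). Active: <10.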 Values without a mark were called inactive. Active and inactive are the calls of the source.

Consider `NNc1ccc(S(N)(=O)=O)cc1`, for which the growth in [1] is 110%; in [2] it was 90.2%; in assay [3], 100%; in assay [4], 86.4%; in [5], 108%.
In the case of `Cc1ccc(C(=O)CC(=O)C(F)(F)C(F)(F)C(F)(F)F)s1`, the growth in [1] was 105%; in [6] it was 110%; in assay [7] it was 104%; in [8], 108%; in assay [2], 92.8%; in assay [3] it was 106%. Further, the growth in assay [9] is 96.6%; in assay [4] it was 104%; in assay [5], 110%.
With `Cc1ccc(C)c(NC(=O)c2sc3c(=O)[nH]cnc3c2C)c1`, the growth in assay [1] was 49.8%; in assay [6], 34.9%; in [7], 91.7%; in assay [8], 86.1%; in assay [2] it was 83.4%; in assay [3], 74.4%. Further, the growth is 61.1% in assay [9], 85% in assay [4] and 89.3% in assay [5].
`NC(CCC(=O)NC(CS)C(=O)NCC(=O)O)C(=O)O` (centres undefined): the growth in [1] was 101%; in [6] it was 106%; in assay [7], 99%; in [8], 106%; in [2], 81.5%; in [3] it was 102%. Further, the growth in [9] is 96.7%; in [4], 104%; in [5], 116%.
On to `Cc1cccc2nc3ccccc3c(Nc3ccc(NS(C)(=O)=O)cc3)c12`, for which the growth in assay [1] was 37.2%; in assay [6], 46%; in assay [7] it was 59.7%; in [8], 15.8%; in assay [2] it was 66.7%; in [3], 48.3%. The results for the growth in assay [9], in assay [4] and in [5] were 63.4%, 33.8% and 73%, respectively.
As for `CCOC(=O)C1=C(C)NC(=S)NC1c1ccccc1` (centres undefined), the growth in assay [1] is 104%; in assay [6], 110%; in assay [7], 104%; in [8], 105%; in [2], 115%; in assay [3] it was 103%. Moreover, the growth is 95.6% in assay [9], 101% in assay [4] and 112% in assay [5].
On to `CCOC(=O)Nc1ccc2nc(Sc3ccc(Cl)cc3)sc2c1`, for which the growth in [1] is 25.5%; in assay [6], 19.4%; in [7] it was 48.3%; in assay [8], 36.1%; in [2], 34.3%; in assay [3] it was 6.76% (active). The growth in assay [9] was 33.8%; in assay [4] it was 47.9%; in [5] it was 38.1%.
Take `CC(=O)O[C@@H]1CC2C(C)(C)CCCC2(C)C2=C1C(=O)C(C(C)C)=CC2=O` (some centres undefined): the growth was -8% (active) in [1]; 0.85% (active) in assay [6]; 20.9% in assay [7]; 3.62% (active) in assay [8]; 12% in assay [2]; -93.3% (active) in [3]. The growth is -64.4% (active) in assay [9], 10.6% in assay [4] and -16.8% (active) in assay [5].
Turning to `N#CCCn1cnc2c(N)ncnc21`, the growth in assay [1] was 98.3%; in assay [6] it was 101%; in [7], 99.4%; in assay [8] it was 98.8%; in [2] it was 94.2%; in [3], 113%. Further, the results for the growth in assay [9], in assay [4] and in assay [5] were 96.7%, 97.1% and 107%, respectively.
Take `CCCCCCCCCCCCCC`: the growth in assay [1] was 106%; in assay [10], 72.4%; in [2], 88.1%; in assay [3], 108%; in assay [4], 94.9%; in assay [5], 106%.
Regarding `CCCCCCCCCCCCNC(=O)N[C@H](C(=O)N[C@H]1/C=C/OCCNC(=O)/C=C/[C@H](C(C)C)NC1=O)C(C)C`, the growth in assay [1] is 117%; in [6] it was 34.9%; in assay [7], 47.1%; in [8] it was 43.2%; in [2], 51.1%; in [3] it was 46.1%. Also, the growth is 55.4% in assay [9], 55.7% in [4] and 46.3% in [5].
Turning to `FC(F)(F)c1cc(-c2nnc3n2N=C(Cl)CS3)cc(C(F)(F)F)c1`, the growth in assay [1] was 96.8%; in [6], 113%; in [7], 107%; in assay [2], 96.2%; in assay [3] it was 98.9%; in [9], 101%. Further, the growth in [4] was 77.1%; in [5] it was 134%.
`CCOC(=O)C(CCCCC(NC(C)=O)(C(=O)OCC)C(=O)OCC)(NC(C)=O)C(=O)OCC`: the growth in assay [1] is 106%; in assay [6], 100%; in [7], 110%; in [8] it was 104%; in assay [2], 101%; in assay [3], 104%. In addition, the figures for the growth in assay [9], in [4] and in assay [5] were 99.5%, 98.3% and 97%, respectively.
Regarding `COC(=O)c1ccc2c(c1)nc(-c1cc3ccccc3[nH]c1=O)n2-c1cc(C(C)(C)C)[nH]n1`, the growth in assay [1] was 78.2%; in assay [6], 7.39% (active); in [7], 35%; in assay [8], 39.7%; in assay [2], 53%; in assay [3], 74.9%. Besides, the growth in assay [9] is 51.2%; in [4] it was 11.2%; in assay [5], 84.1%.
For the molecule `CCCCCCCCCCCCCCCCCC1=NCCN1CCO`, the growth in [1] was 61.7%; in assay [6], 61.5%; in [7], 95.5%; in [8] it was 75.6%; in assay [2], 63.6%; in assay [3] it was 106%. In addition, the growth was 92% in assay [9], -47.2% (active) in assay [4] and 89.4% in assay [5].
Regarding `Nc1cc(C(=O)O)cc(C(=O)O)c1`, the growth in [1] was 111%; in [6], 97.2%; in [7] it was 111%; in assay [8] it was 108%; in [2] it was 96.8%; in assay [3] it was 108%. Moreover, the growth in assay [9] is 104%; in assay [4] it was 115%; in [5] it was 115%.
For the molecule `Cn1c(-c2ccccc2)cc(=O)n1-c1ccccc1`, the growth in assay [1] is 104%; in assay [6], 106%; in assay [7] it was 108%; in [8], 109%; in [2] it was 100%; in [3], 104%. The growth is 103% in assay [9], 101% in assay [4] and 113% in [5].
As for `O=C1/C(=C/N2N=C(c3ccc(Cl)cc3)CC2c2ccccc2O)SC(=S)N1c1cccc(C(F)(F)F)c1` (centres undefined), the growth in assay [1] is 43.5%; in assay [6], 37.6%; in assay [7] it was 71%; in assay [8], 45.1%; in assay [2] it was 23.6%; in assay [3], 79.7%. Also, the growth in assay [9] is 52.3%; in assay [4], 48.3%; in assay [5], 73.9%.
Regarding `C[N+](C)(C)CCCCCCCCCC[N+](C)(C)C`, the growth in [10] was 89.3%; in [7], 98.7%; in assay [8], 91.1%; in assay [2], 89.3%; in assay [3] it was 97.4%; in assay [9], 91.7%. For the same molecule, the growth in [4] was 84.7%; in assay [5] it was 104%.
Regarding `COc1cccc(-c2nc3sccn3c2-c2ccnc(NCCN3CCCN(C)S3(=O)=O)n2)c1`, the growth in [6] was 50.6%; in [10], 62.5%; in [7] it was 123%; in assay [8], 99.9%; in assay [2], 87.2%; in [3], 84.1%. In addition, the figures for the growth in [9], in assay [4] and in [5] were 15.2%, 45.2% and 53%, respectively.
In the case of `CC(C)CCSc1nc(Nc2ccccc2)c(C#N)c(-c2ccc(F)cc2)n1`, the growth in [6] was 49.9%; in assay [10] it was 42.1%; in [7] it was 53%; in assay [8], 14%; in assay [2], 59.1%; in [3], 96.6%. The growth in [9] was 82.4%; in assay [4] it was 60.4%; in assay [5], 87.3%.
On to `CC(C)(C)c1ccc(C(=O)Nc2sc3cc(O)ccc3c2C(N)=O)cc1`, for which the growth is 23.8% in assay [6]; 95.9% in assay [10]; 94.1% in [7]; 77.5% in assay [8]; 79.2% in assay [2]; 96.6% in [3]. The growth is 104% in [9], 23.3% in assay [4] and 87.5% in assay [5].
As for `N/C(=N\O)c1ncc(-c2ccc(C(F)(F)F)cc2)c(NC2CCCCCC2)n1`, the growth is -91.6% [100 µM] (active) in assay [6]; -12.7% [100 µM] (active) in assay [7]; -88.9% [100 µM] (active) in [2]; -85.8% [100 µM] (active) in [3]; -88.2% [100 µM] (active) in assay [9]; -73.5% [100 µM] (active) in assay [4]. In addition, the growth in [5] was 10.3% [100 µM].
On to `O=C(Nc1ccncc1)C(=O)c1cn(S(=O)(=O)c2cccc(Cl)c2F)c2ccccc12`, for which the growth in assay [6] was 50%; in assay [10], 80.7%; in assay [7] it was 82.7%; in [8] it was 73.6%; in [2] it was 75.8%; in [3], 57.5%. The growth was 57% in assay [9], 51.3% in assay [4] and 95.1% in [5].
For `COc1cc(C2CC(c3ccc(Cl)cc3)=NN2C=O)ccc1Oc1ccnc2cc(Cl)ccc12` (centres undefined), the growth is 58% in assay [6]; 7.19% (active) in assay [10]; 72.6% in [7]; 72.5% in [8]; 66.8% in [2]; 51% in [3]. Also, the growth in assay [9] was 74.6%; in [4], 74.2%; in assay [5] it was 74.4%.
As for `COc1ccc2c(c1)N(Cc1ccc(Cl)cc1)CCC2N1CCCC1=O` (centres undefined), the growth in assay [6] is 45.5%; in assay [10], 27.1%; in assay [7] it was 54.7%; in assay [8] it was 39.1%; in [2], 24%; in assay [3], 24.7%. For the same molecule, the growth is 42.1% in assay [9], 30.3% in assay [4] and 63.5% in assay [5].
Regarding `COc1cc(OC)c(Cl)cc1N`, the growth is 107% in [6]; 101% in assay [10]; 100% in assay [7]; 104% in assay [8]; 88.7% in assay [2]; 112% in [3]. For the same molecule, the growth in assay [9] is 97.8%; in [4] it was 101%; in assay [5], 109%.
Take `S=C(S)Oc1cccc2cccnc12`: the growth was 98% in assay [6]; 87% in [10]; 105% in assay [8]; 84.7% in assay [2]; 110% in assay [3]; 96.4% in [9]. The growth was 98.9% in [4] and 109% in [5].
Take `CNC(=O)c1c(NC(=O)c2cccc(C(F)(F)F)c2)sc2c1CCC(=O)C2`: the growth was 4.59% (active) in [6]; -7.71% (active) in [10]; 13.8% in assay [7]; 2.7% (active) in [8]; -46.4% (active) in assay [2]; -68.3% (active) in assay [3]. Besides, the results for the growth in assay [9], in assay [4] and in assay [5] were -41.1% (active), -49.6% (active) and 7.1% (active), respectively.

Source of the values: PubChem BioAssay (NCI).
